# Shown are actives, neighbours in structure and some others; about 3.2% of the full set was active somewhere.
# BRCA1 expr up = qHTS Assay to Identify Small Molecule Activators of BRCA1 Expression; actives 1.1% (n = 380,000); MCF7-BRCA1-FFLuc reporter, luminescence, 48 h; response scale: scaled: vehicle 0%, 10 µM genistein 100%; Potency, µM (highest dose often 46.1 µM), for inactives: at the highest dose activation, usual class: activators; AID 624202, 2012; also: potency is read from the fitted curve at half-maximal effect; nearly all actives have a fitted effect of over 80% in size
#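 First, MCF7-BRCA1-FFLuc cells (2000/well) attach for 2 h; next, compounds are pin-added and incubated 48 h at 37 °C; finally, luciferase reagent is added and luminescence read after 15 min.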
# Nrf2 inh = Nrf2 qHTS screen for inhibitors. A549 ARE-Fluc reporter, luciferase luminescence, 18-24 h. Potency, µM (top dose mostly 46 µM), for inactives: top-dose activity change, negative = inhibition, most hits filed as inhibitors. actives 2.1% (n = 360,000); also: potency is read from the fitted curve at half-maximal effect; % is scaled to controls: 0 for no effect and ±100 for the full control effect; nearly all actives have a fitted effect of over 60% in size
#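 Two sequential reads on A549 ARE_Fluc cells exposed to compound for 18-24 h: a CellTiter-Fluor fluorescence read for viability, then a luciferase luminescence read for Nrf2/ARE activity.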
# IL2 activator = qHTS of IL-2 Activators. actives 0.065% (n = 360,000). IL-2 activation reporter assay, cell-based qHTS; stimulated with anti-CD3/CD4/CD28 beads; in transgenic mouse T cells. activation, % (series mostly up to about 46 µM). AID 652025, 2013; in the data active = activation above about 50%; inconclusive = mostly about 30% to 49%; also: 0% is about no effect
#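 Readout: EGFP and DsRed signals by fluorescent plate cytometry. Unstimulated transgenic mouse T cells received compound 60 min before antibody-bead stimulation, then incubated 18 h at 37 degrees C.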
# p53 reactivation = qHTS assay for re-activators of p53 using a Luc reporter. H1299 p53-A138V BP100-luciferase reporter, luminescence, 24 h. Potency, µM (doses to about 92.2 µM), for the others: top-dose activity change, positive = activation, most hits filed as activators. actives 0.063% (n = 320,000). AID 504706, 2011; also: potency is read from the fitted curve at half-maximal effect; % of control where 0% means no effect; nearly all actives have a fitted effect of over 45% in size
#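 H1299 (p53-null), stable ts p53-A138V + BP100-Luc; 1000 cells/well, Opti-MEM/10% FBS; cpd 4 pt, 1:5; 24 h, 37 deg C, 5% CO2; detection reagent 10 min RT; luminescence.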
# Nrf2 ARE act = qHTS of Nrf2 Activators | AREc32 ARE-luciferase reporter (MCF7-derived line), luminescence, 24 h | Potency, µM (titrated, usually from 46.1 µM), for inactives: at the highest dose activation, actives largely listed as activators | actives 0.31% (n = 410,000) | AID 624171, 2012; also: potency is read from the fitted curve at half-maximal effect; % of control where 0% means no effect; nearly all actives have a fitted effect of over 65% in size
#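 Steps: seed AREc32_Fluc cells (1000/well, 5% FBS OPTI-MEM); incubate overnight at 37 deg C; add 23 nL compound; incubate 24 hr; add Steady-Glo; hold 30 min RT; read luminescence.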
# A549 tox = Nrf2 qHTS screen for inhibitors: counterscreen for cytotoxicity. Potency, µM (titrated, usually from 46 µM), for the others: at the top dose activity change, negative = cytotoxicity, most hits filed as inhibitors. A549 ARE-Fluc cells, CellTiter-Fluor viability, 18-24 h. actives 0.16% (n = 390,000); also: potency is read from the fitted curve at half-maximal effect; % is scaled to controls: 0 for no effect and ±100 for the full control effect
#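 A549 ARE_Fluc cells in 5% FBS OPTI-MEM were exposed to compounds in concentration-response for 18-24 h at 37 deg C. Viability was read by CellTiter-Fluor fluorescence (Ex 405/Em 525) after 30 min, before the luciferase read.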
# Active calls of the source: *; u = inconclusive; x = not tested or not shown; [ ] = remark or other dose. Unless noted, calls follow the shape of the dose curve; as a rule, active = well fitted curve in the direction sought with a large enough effect; inconclusive = small, poorly fitted or top-dose-only effect, or another doubt; inactive = no such curve, though single readings can be large; an effect the other way counts as inactive or inconclusive.
SMILES,BRCA1 expr up,Nrf2 inh,IL2 activator,p53 reactivation,Nrf2 ARE act,A549 tox
CCOC(=O)c1ccc(N2C(=O)c3n[nH]c(-c4cccs4)c3C2c2cccc(F)c2)cc1 (stereo unspecified),x,u,x,x,-5%,-2%
NC(=O)c1cc([N+](=O)[O-])ccc1NCc1ccc(F)cc1,19%,8%,0,u,7%,-7%
C=C1CCN(C(CC(C)C)C(=O)NCc2ccc(Cl)c(Cl)c2)S(=O)(=O)c2ccccc21 (stereo unspecified),x,u,x,x,x,-8%
COc1cc(OC)cc(C(=O)Nc2ccc(S(=O)(=O)N3CCCCC3c3cccnc3)cc2)c1 (stereo unspecified),x,x,x,x,2%,-7%
Nc1nc2ccccc2cc1-c1cccs1,3.2µM*,u,0,u,4%,0%
COc1ccc2nc(NC(=O)c3ccco3)sc2c1,u,u,0,8%,17%,-4%
C/C(=N\NC(=O)COc1cccc(Cl)c1)c1ccc2c(c1)OCCO2,38%,-22%,0,1%,0%,1%
O=C(Nc1cc(F)ccc1F)C1COc2ccccc2C1 (stereo unspecified),x,x,x,x,-1%,5%
C=CCNC(=S)N1CCN(c2cccc(C(F)(F)F)c2)CC1,-24%,u,0,-10%,0%[9.22 µM],-4%
Cc1ccc(CONC(=O)c2ccccc2)cc1,2.2µM*,u,-2,20%,0%,0%
Cc1ccc2c(c1)COc1c3ccc(C(=O)N4CCOCC4)cc3nn1-2,4.5µM*,u,0,24%,4%,0%
C(=Cc1c[nH]c2ccccc12)c1nccc2ccccc12,-44%,u,-1,x,u,u
COc1ccccc1CNc1nc2ccc(C)cc2n2nnnc12,x,u,x,x,3%,12%
COC(=O)c1ccc2nc(NC(=O)COC(=O)CSc3nc(C)cc(C)n3)sc2c1,27%,15%,2,u,5%,-2%
Cc1ccc(CNC(=O)CCCn2c(=O)c3ccccc3n(CC(=O)Nc3ccc(C)c(C)c3)c2=O)cc1,19%,28%,x,x,1%,-6%
Cc1cc(Cl)ccc1Oc1nccc(N(C)C)c1C#N,-1%,23µM*,1,2%,1%,-17%
c1ccc(N2CCN(c3nc(-c4ccccn4)nc4ccccc34)CC2)cc1,-72%,16µM*,0,20%,0%,u
CN(c1cccc(NC(=O)c2ccc(Cl)c(S(=O)(=O)Nc3ccccc3)c2)c1)S(C)(=O)=O,-49%,21µM*,-2,-5%,3%,-21%
Cc1ccc(SC/C(O)=C(\C#N)c2nc3ccccc3n2C)cc1,13µM*,-26%,8,24%,5%,-5%
NC(=O)CC(NC(=O)c1ccc(Br)cc1)c1ccc(N2CCC(Cc3ccccc3)CC2)c([N+](=O)[O-])c1 (stereo unspecified),-42%,u,-3,x,-1%,-14%
O=C(Nc1ccnc(=O)[nH]1)c1sc2ccccc2c1Cl,5.6µM*,9%,-2,16%,0%,3%
O=C(CSc1nnc(CNC(=O)c2c(F)cccc2Cl)o1)Nc1cccc(F)c1,x,45%,x,x,5%,4%
O=C(Nc1ccc(C(F)(F)F)cc1)c1ccc2nc[nH]c2c1,8%,u,-1,6%,7%,-3%
Cc1ccc(S(=O)(=O)n2nc(-c3ccco3)nc2NCc2ccccc2Cl)cc1,x,-4%,x,x,17%,-1%
O=C1NN(c2ccc(Cl)cc2)C(=O)/C1=C\c1ccc(-c2cccc(C(=O)O)c2)o1,8.9µM*,u,1,9%,2%,-2%
SMILES,BRCA1 expr up,Nrf2 inh,IL2 activator,p53 reactivation,Nrf2 ARE act,A549 tox
NS(=O)(=O)c1ccc(O)c(NC(=O)c2ccc([N+](=O)[O-])o2)c1,-25%,1%,-2,u,10µM*,-11%
COc1cccc(-c2nnc(NC(=O)c3ccc(S(=O)(=O)N4CC(C)OC(C)C4)cc3)o2)c1 (stereo unspecified),-65%,9.2µM*,0,2%,0%,-23%
COc1ccc(/C(N)=N/OC(=O)Cc2ccc(OC)c(OC)c2)cc1,-49%,15µM*,-4,-5%,1%,-13%
NC(=O)NN=C1c2cc(S(=O)(=O)N3CCOCC3)ccc2-c2ccc(S(=O)(=O)N3CCOCC3)cc21,14%,26%,x,x,x,13%
CCOc1ccc(C2N3CC4(C(C)C)CN2CC(C(C)C)(C3)C4=O)cc1OC (stereo unspecified),x,12%,x,x,-1%,-1%
CN(Cc1ccccc1)C(=O)c1ccc(NC(=O)Cc2ccc(NC(=O)C3CCN(C(=O)CCc4ccccc4)CC3)cc2)cc1,-14%,u,-1,x,2%,5%
COc1ccc(Cl)cc1NC(=O)c1c(NCc2sccc2C)sc2c1CCCC2,-47%,13%,x,x,u,-11%
Cc1nc2ccc(NC(=O)CCS(=O)(=O)c3ccccc3)cc2s1,u,u,-4,u,5%,6%
COc1cc(O)c2c(=O)c(-c3ccc(O[C@@H]4O[C@H](CO)[C@@H](O)[C@H](O)[C@H]4O)cc3)coc2c1,2µM*,u,9,25%,5%,-12%
CSc1ccc(CCNC(=O)CN2C(=O)COc3ccc(S(=O)(=O)N4CCCCCC4)cc32)cc1,-3%,u,x,x,1%,u
CCOC(=O)c1c(-c2ccc(C)o2)csc1NC(=O)CN1CCCCC1,-50%,-20%,-6,1%,6%,0%
COc1ccccc1N1CCN(C(=O)c2ccc3c(=O)n(Cc4ccc5c(c4)OCO5)c(=O)[nH]c3c2)CC1,-26%,15µM*,5,3%,0%,-9%
COc1cccc2cc(CC(=O)c3ccc(C)c(C)c3)c(=O)oc12,11µM*,3%,0,2%,4%,12%
COc1cc(OC)c(NC(=S)Nc2cc(Cl)cc(Cl)c2)cc1Cl,-73%,21µM*,-5,3%,2%,0%
Cc1nn(C)cc1/C=C/C(=O)c1ccccc1,69%,u,-1,u,u,17%[1.84 µM]
O=C1Nc2cc(C(=O)N3CCN(c4ccccn4)CC3)ccc2S/C1=C\c1ccccc1,5%,23µM*,-1,7%,1%,-2%
c1coc(-c2nc3ccccc3s2)c1,95%,u,0,x,11µM*,0%
CCc1ccc(N=C2NC(=O)CC(C(=O)Nc3ccc(OC)cc3)S2)cc1 (stereo unspecified),x,10%,x,x,6%,0%
O=C(Nc1cccc(S(=O)(=O)N2CCCCCC2)c1)c1ccc(Cl)nc1,-68%,21µM*,-1,-6%,3%,u
CCCCOC(=O)c1[nH]c2c(c1C)C(=O)CC(c1cc(OC)c(OC)c(OC)c1)C2 (stereo unspecified),-42%,13µM*,-5,0%,5%,-29%
CC1CN(S(=O)(=O)c2cc(C(=O)N(CCc3ccccc3)Cc3ccccc3)ccc2Cl)CC(C)O1 (stereo unspecified),-66%,7.3µM*,-7,4%,0%,-12%
Cc1ccc(C(=O)O/N=C(\N)c2cccnc2)cc1[N+](=O)[O-],11µM*,u,0,u,7%,2%

# Screens deposited in PubChem by National Center for Advancing Translational Sciences (NCATS).
